Laboratory results: PubChem BioAssay (Tox21)
Values without a mark were called inactive. Activity calls are given as the source filed them. Calls follow the shape of the dose curve; as a rule, active = well fitted curve in the direction sought with a large enough effect in the repeat runs; inconclusive = weak or mixed curves; inactive = flat fitted curve, though single readings scatter.

Experiment: qHTS assay to test for compound auto fluorescence at 535 nm (green) in HEK293 cells (AID 720680)
Details: green autofluorescence 485/535 nm; series mostly up to 91.3 µM
Source text: U.S. Tox21 Program National Center for Advancing Translational Sciences [NCATS] NIH Chemical Genomics Center [NCGC] U.S. Environmental Protection Agency [EPA] National Institutes of Environmental Health Sciences [NIEHS] National Toxicology Program [NTP] U.S. Food and Drug Administration [FDA] Tox21 Assay Overview: Compound auto fluorescence often interferes with screening of the compound library against various biological targets and signaling pathways. Some of these compounds may have fluorophoric properties. Such properties may interfere with the assay outputs resulting in false positives and/or negatives. To decrease such complications and ensure the compound activities are relevant in terms of biological response, the Tox21 10K compound library was screened for auto fluorescence. From the fluorophores used as reporter signals in our screening assays, the auto fluorescence equivalencies of compounds against three fluorophores have been evaluated: Triamterene, Fluorescein and Rose Bengal sodium for blue, green and red fluorescence, respectively. The fluorescence intensities were measured using Excitation/Emission wavelengths at 405/460nm, 485/535nm and 540/590nm for blue, green and red labels, respectively. This assay includes the green fluorescence data.
Tox21 Assay Protocol Summary: 2,000 HEK293 cells in 5 uL of culture medium containing 10% dialyzed FBS per well were dispensed into black wall/clear bottom 1536-well plates using a Multidrop Combi Dispenser (Thermo Scientific). The assay plates were incubated for 4-5 hr at 37C to allow cell attachment to the well bottom, followed by the transfer of 23 nL compound or DMSO vehicle by a pintool work station (Kalypsys, San Diego, CA). After the assay plates were incubated overnight at 37C and 5% CO2, fluorescence intensities in the assay plates were measured by an Envision (PerkinElmer, Shelton, CT) plate reader using three labels for measuring blue, green and red fluorescence at […] 460, 535 and 590nm respectively.
% is scaled to controls: 0 for no effect and ±100 for the full control effect.

SMILES	outcome	fluorescence, % of fluorescein
[O-][N+](=Nc1ccccc1)c1ccccc1	inactive	–
CO	inactive	–
COC(=O)CCCCCCCCC(=O)OC	inactive	–
CCCCNc1ccccc1	inactive	–
COc1cccc(Br)c1	inactive	–
C=CCn1c(=O)n([C@@H]2O[C@H](CO)[C@@H](O)[C@H]2O)c2nc(N)[nH]c(=O)c21	inactive	–
C1C2OC2C2C1C1CC2C2OC12 (stereo not given)	inactive	–
CSc1ccc(C=O)cc1	inactive	–
CCC(=O)/C=C/c1ccc(OC)cc1	inactive	–
C=C[Si](OC)(OC)OC	inactive	–
N#CCN(CC#N)CCN(CC#N)CC#N	inactive	–
CCOC(=O)[C@H](CCc1ccccc1)N[C@@H](C)C(=O)N1CCC[C@H]1C(=O)O	inactive	–
C=CC(=O)N1CCOCC1	inactive	–
CCC(C)OC(=O)N1CCCCC1CCO (stereo not given)	inactive	–
CCO[Si](CCCN=C=O)(OCC)OCC	inactive	–
Cc1nccn1CC1CCc2c(c3ccccc3n2C)C1=O (stereo not given)	inactive	–
CCCCc1ccc2cccc(S(=O)(=O)O)c2c1	inactive	–
NC(N)=NS(=O)(=O)c1ccc(N)cc1	–	0.0406% [at 18.6 µM]
Nc1ccn(C2CO[C@H](CO)O2)c(=O)n1 (stereo not given in full)	inactive	–
c1ccc(CCCc2ccccn2)cc1	inactive	–

SMILES	outcome	fluorescence, % of fluorescein
OCC(O)[C@@H](O)[C@H](O)[C@H](O)CO[C@H]1O[C@H](CO)[C@@H](O)[C@H](O)[C@H]1O (stereo not given in full)	inactive	–
Nc1[nH]c(=O)ncc1F	–	0.0412% [at 18.6 µM]
NS(=O)(=O)c1cc2c(cc1Cl)NC(CSCc1ccccc1)=NS2(=O)=O	–	-0.0376% [at 18.6 µM]
OC1OC[C@@H](O)[C@H](O)[C@H]1O (stereo not given in full)	inactive	–
N#CCc1ccccc1[N+](=O)[O-]	inactive	–
CCN1CCCC(OC(=O)C(c2ccccc2)c2ccccc2)C1 (stereo not given)	–	-0.0754% [at 18.6 µM]
NCCNC(=O)c1ccc(Cl)cn1	inactive	–
CCC(=O)c1cccc(Cl)c1	inactive	–
COc1cc(O)cc(O)c1	inactive	–
Oc1cc(O)c2c(c1)O[C@H](c1ccc(O)c(O)c1)[C@H](O)C2	inactive	–
CCCCCCCCCCCCCCCCCC(=O)OCCCCCCCCCCCCCC(C)C	inactive	–
CC(C)COC(=O)c1ccccc1O	inactive	–
FC(F)(F)C(F)(F)C(F)(F)C(F)(F)C(F)(F)C(F)(F)C(F)(F)C(F)(F)C(F)(F)C(F)(F)F	–	0.0789% [at 9.17 µM]
CCCCCC[C@@H](CCC)C(=O)O	inactive	–
O=C1OC(=O)c2cc([N+](=O)[O-])ccc21	inactive	–
CC(C)(C)N(CCO)CCO	inactive	–
O=C(O)C(O)[C@H](O)[C@@H](O)[C@H](O)[C@H](O)CO (stereo not given in full)	inactive	–
NC(CS)C(=O)O (stereo not given)	inactive	–
COc1cc(C)cc(O)c1	inactive	–
CCCCCCCCC=O	inactive	–
